PubChem BioAssay
The source made the active and inactive calls.

What follows are compounds tested on XIP peptide (Xip251-270) binding (assay: XIP fragment 251-270 binding compounds – biochemical, small-molecule microarray, fluorescence 635/667 nm, 0.1 µg/mL protein, primary screen (AID 1182)). Conditions: fluorescent protein binding, 635 nm, higher = more signal, called active from +8 up or from −8 down.

Composite z-score, inactive:
CCN1C(=O)[C@H]2[C@H]3[C@H](O)[C@H](O)CC(=NOC(C)CN4CCCCc5nc(C)c(C)cc54)[C@@H]3CC[C@H]2C1=O (stereo not given in full) 0.746
CO[C@H]1COC(=O)[C@H](C)COC(=O)CC=C[C@@H](C)[C@H](OC)COC(=O)CC=C[C@@H]1C 0.159
CC(=O)OC[C@H]1O[C@H](CCON=C(C)CCC(=O)OC[C@H]2O[C@H](C#Cc3ccccc3)C=C[C@@H]2Oc2ccc(C)cc2)C=C[C@@H]1OC(C)=O -0.365
CC(=O)C[C@H](O)[C@@H](NC(=O)OC(C)(C)C)C(C)C -0.0306
COC(=O)[C@H](C)NC(=O)CCC1CC(OC(=O)NCc2ccc3c(c2)OCO3)CC2(CCCC(COC(=O)NCCOc3ccccc3)O2)O1 (stereo not given in full) -0.045
CC1(C)OCC(C(O)C2=CCCCC2=O)CO1 (stereo not given) 0.563
COC(=O)[C@@H]1CC[C@H](C)[C@@H](c2ccc(C)cc2)N1C(=O)c1ccc(C=NOC(C)CN2CCCCc3nc(C)c(C)cc32)cc1 (stereo not given in full) -0.206
O=C1[C@H]2[C@H]3[C@H](O)[C@H](O)CC(=NOC[C@@H](O)COCc4ccco4)[C@H]3CC[C@H]2C(=O)N1C1CCCCC1 -0.26
CCCNC(=O)OC[C@H]1O[C@H](CCON=CC[C@@H]2C=C[C@H](OC(C)=O)[C@@H](COC(C)=O)O2)C=C[C@@H]1Oc1ccc(OC)cc1 0.27
COc1ccc(COC(=O)NN=C2C[C@@H](O)[C@@H](O)[C@@H]3[C@@H]4C(=O)N(c5ccc(F)cc5F)C(=O)[C@@H]4CC[C@@H]23)cc1 -0.413
